# Test results reported in PubChem BioAssay (EPA / NIEHS).
# Results filed as inconclusive are left out. The source made the active and inactive calls. The calls were made as follows, unless noted: active = hit-call score of the fitted dose curve at least 0.9, where 1 is the maximum; inactive = score below 0.9.
# Key:
# [1] = ACEA_ER_80hr: ACEA Biosciences xCELLigence Real-Time Cell Analysis on Estrogen Receptor Agonism for Proliferation (AID 2282667; active = hit-call score of the fitted dose curve at least 0.9, where 1 is the maximum); settings: T47D proliferation, impedance (xCELLigence), 80 h
# In short: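 T-47D cells monitored by electrical impedance (xCELLigence) with compound present throughout; 80 h timepoint, positive-direction fitting versus DMSO. Eight-point 1:4 dilutions from 100 uM final, duplicate plates.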
# [2] = ATG_CRE_CIS: Attagene CIS-FACTORIAL HepG2 Assay for human cAMP Responsive Element (CRE) binding protein 3 (AID 2282926); settings: HepG2 CRE cis-reporter, Attagene multiplexed mRNA; actives raise or lower the signal
# In short: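 Induced reporter mRNA from a CRE cis element, measured in HepG2 among many multiplexed units at 24 h. Detection used RT-PCR plus capillary electrophoresis of fluorescent fragments; DMSO served as negative control.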
# [3] = biological target: CCAAT/enhancer-binding protein beta (Homo sapiens) (UniProt P17676); assay: ATG_C_EBP_CIS: Attagene CIS-FACTORIAL HepG2 Assay for human CCAAT/Enhancer Binding Protein (C/EBP) beta (AID 2282927); settings: HepG2 Attagene cis-factorial transcription factor reporter; actives raise or lower the signal
# In short: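 Changes in reporter mRNA, rather than exogenous chimeric receptor activity, reflect native C/EBP signalling in transfected HepG2 cells dosed for 24 h; transcripts are detected by RT-PCR and capillary electrophoresis.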
# [4] = ATG_CMV_CIS: Attagene CIS-FACTORIAL HepG2 Assay for human CMV (Internal Marker) (AID 2282928); settings: HepG2 CMV promoter reporter, transcription factor profiling; actives raise or lower the signal;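 also: endpoint acts as a background internal control marker rather than a target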
# In short: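 Reporter transcripts from transfected HepG2 cells are isolated after 24 h of chemical dosing, reverse-transcribed and amplified. Fragments labeled with 6-FAM are cut with HpaI and quantified by capillary electrophoresis; DMSO defines baseline.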
# [5] = ATG_DR4_LXR_CIS: Attagene CIS-FACTORIAL HepG2 Assay for human Liver X Receptor (LXR), DR4 submotif (AID 2282929); settings: HepG2 Attagene DR4 cis-reporter, mRNA transcription; actives raise or lower the signal
# In short: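 Total RNA from 24 h-treated, MRTU-transfected HepG2 cells underwent reverse transcription, PCR, fluorescent primer extension and restriction digestion before capillary electrophoresis. Both increases and decreases in reporter signal were fitted against DMSO.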
# [6] = biological target: Aryl hydrocarbon receptor (Homo sapiens) (UniProt P35869); assay: ATG_Ahr_CIS: Attagene CIS-FACTORIAL HepG2 Assay for human Aryl Hydrocarbon Receptor (Ahr) (AID 2282930); settings: HepG2 AhR cis-factorial reporter transcription; actives raise or lower the signal
# In short: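 HepG2, transient MRTU (cis) transfection, 24 h exposure. RNA → cDNA → PCR → 6-FAM primer extension → HpaI 2 h 37 C → CE. Fit: bidirectional, DMSO baseline.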
# [7] = ATG_AP_1_CIS: Attagene CIS-FACTORIAL HepG2 Assay for human Activator Protein 1 (AP-1) (AID 2282931); settings: HepG2 Attagene cis-factorial AP-1 reporter mRNA; actives raise or lower the signal
# In short: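 HepG2, transient cis-reporter transfection; 24 h; readout RT-PCR/CE fluorescence; DMSO baseline, gain and loss fitted.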
# [8] = ATG_AP_2_CIS: Attagene CIS-FACTORIAL HepG2 Assay for human Activator Protein 2 (AP-2) (AID 2282932); settings: HepG2 AP-2 cis-reporter, Attagene transcription factor profiling; actives raise or lower the signal
# In short: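 Endogenous transcription factor activity is reported through transfected multiplex reporter constructs in HepG2, after 24 h of compound exposure. Transcripts were quantified by RT-PCR and capillary electrophoresis of fluorescent fragments. Bidirectional fit against DMSO.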
# [9] = ATG_BRE_CIS: Attagene CIS-FACTORIAL HepG2 Assay for human Bone Morphogenetic Protein (BMP) Response Element (BRE) (AID 2282933); settings: HepG2 BMP response element reporter, Attagene transcription factor profiling; actives raise or lower the signal
# In short: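 Fluorescence-labelled reporter cDNA fragments, separated by capillary electrophoresis, gave the signal for this component of a 52-readout multiplex. HepG2 cells were transfected, exposed to chemicals for 24 h, and compared with DMSO using bidirectional fitting.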
# [10] = biological target: Transcription factor E2F1 (Homo sapiens) (UniProt Q01094); assay: ATG_E2F_CIS: Attagene CIS-FACTORIAL HepG2 Assay for human E2F Transcription Factor 1 (AID 2282935); settings: HepG2 Attagene cis-reporter, E2F reporter RNA transcripts; actives raise or lower the signal
# In short: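 Gain or loss of reporter transcript, fitted against DMSO, reflects E2F1-driven transcription. Transiently transfected HepG2 dosed 24 h before RNA isolation. Quantified by fluorescent RT-PCR products separated by capillary electrophoresis.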
# [11] = ATG_E_Box_CIS: Attagene CIS-FACTORIAL HepG2 Assay for human Enhancer Box (E-box) (AID 2282936); settings: HepG2 E-box cis-reporter transcription, actives raise or lower the signal
# In short: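 E-box-driven reporter transcripts measured in transiently transfected HepG2 after 24 h exposure: RNA reverse-transcribed, PCR-amplified, fluorescently labelled, digested and resolved by capillary electrophoresis. Gain or loss relative to DMSO.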
# [12] = ATG_M_61_CIS: Attagene CIS-FACTORIAL HepG2 Assay for M61 Transcription Factor (Internal Marker) (AID 2282937); settings: HepG2 Attagene CIS-FACTORIAL M61 internal marker reporter; actives raise or lower the signal
# In short: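 Transfect HepG2 with MRTUs; dose 24 h; isolate RNA; reverse-transcribe with DNase I treatment; PCR-amplify, FAM-label and cut with HpaI for 2 h at 37 C; resolve by CE. Bidirectional fitting against DMSO.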
# [13] = ATG_EGR_CIS: Attagene CIS-FACTORIAL HepG2 Assay for human Early Growth Response 1 (EGR1) (AID 2282938); settings: HepG2 Attagene CIS-FACTORIAL EGR reporter mRNA; actives raise or lower the signal
# In short: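 After a 24 h treatment of transiently transfected HepG2 cells, total RNA was reverse-transcribed and reporter sequences PCR-amplified, labelled and run on capillary electrophoresis. Reporters sit under cis-regulatory promoters sensing endogenous factors.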
# [14] = ATG_M_19_CIS: Attagene CIS-FACTORIAL HepG2 Assay for M19 Transcription Factor (Internal Marker) (AID 2282939); settings: HepG2 Attagene CIS-FACTORIAL M19 internal marker reporter; actives raise or lower the signal
# In short: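 HepG2, MRTU transient transfection, 24 h dosing. Total RNA → RT-PCR → 6-FAM primer extension → HpaI digest → CE fluorescence. Bidirectional curve fit, DMSO negative control.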
# [15] = ATG_ERE_CIS: Attagene CIS-FACTORIAL HepG2 Assay for Estrogen Response Element (ERE) (AID 2282940); settings: HepG2 ERE cis-reporter, Attagene RNA transcript; actives raise or lower the signal
# In short: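 After a 24 h chemical treatment, RNA from reporter-transfected HepG2 cells is reverse-transcribed, PCR-amplified and fluorescently labelled. Fragments separated by capillary electrophoresis give reporter signal; DMSO serves as negative control.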
# [16] = ATG_Ets_CIS: Attagene CIS-FACTORIAL HepG2 Assay for human Erythroblast Transformation Specific (ETS) (AID 2282941); settings: HepG2 ETS cis-reporter transcription, actives raise or lower the signal
# In short: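 Bidirectional fit versus DMSO of reporter mRNA signal, detected by RT-PCR and capillary electrophoresis in HepG2 cells transiently transfected with cis-element reporters and dosed 24 h.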
# [17] = biological target: Hepatocyte nuclear factor 3-beta (Homo sapiens) (UniProt Q9Y261); assay: ATG_FoxA2_CIS: Attagene CIS-FACTORIAL HepG2 Assay for human Forkhead box A2 (FOXA2) (AID 2282942); settings: HepG2 cis-reporter transcription factor activity, 24 h; actives raise or lower the signal
# In short: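 24 h dosing of HepG2 bearing cis-reporter constructs; mRNA readout by RT-PCR/CE fluorescence; bidirectional fit, DMSO baseline.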
# [18] = ATG_FoxO_CIS: Attagene CIS-FACTORIAL HepG2 Assay for human Forkhead box O (FoxO) (AID 2282943); settings: HepG2 Attagene cis-reporter, FoxO element, mRNA; actives raise or lower the signal
# In short: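 Human hepatoma HepG2 cells carry transiently introduced reporter transcription units controlled by cis promoter elements. Chemical treatment lasted 24 h, and mRNA signal was compared with DMSO.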
# [19] = ATG_GATA_CIS: Attagene CIS-FACTORIAL HepG2 Assay for human GATA Binding Protein (AID 2282944); settings: HepG2 GATA cis-element reporter, Attagene multiplex mRNA; actives raise or lower the signal
# In short: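 Cells: HepG2, transiently transfected with cis-regulated reporter transcription units. Exposure: 24 h. Detection: RT-PCR plus capillary electrophoresis of FAM-labeled fragments. Analysis: bidirectional, DMSO as baseline.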
# [20] = biological target: Retinoic acid receptor alpha (Homo sapiens) (UniProt P10276); assay: ATG_DR5_RAR_CIS: Attagene CIS-FACTORIAL HepG2 Assay for human Retinoic Acid Receptor Alpha (RARE), DR5 submotif (AID 2282934); settings: HepG2 Attagene cis-factorial RARE DR5 reporter, mRNA; actives raise or lower the signal
# In short: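 HepG2, transient cis-reporter transfection, 24 h exposure. mRNA readout: RT-PCR, FAM label, HpaI cut, capillary electrophoresis. DMSO baseline, gain/loss fitting.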
# Chain of Hepatocyte nuclear factor 3-beta (Homo sapiens) (Q9Y261 whole entry, looked up): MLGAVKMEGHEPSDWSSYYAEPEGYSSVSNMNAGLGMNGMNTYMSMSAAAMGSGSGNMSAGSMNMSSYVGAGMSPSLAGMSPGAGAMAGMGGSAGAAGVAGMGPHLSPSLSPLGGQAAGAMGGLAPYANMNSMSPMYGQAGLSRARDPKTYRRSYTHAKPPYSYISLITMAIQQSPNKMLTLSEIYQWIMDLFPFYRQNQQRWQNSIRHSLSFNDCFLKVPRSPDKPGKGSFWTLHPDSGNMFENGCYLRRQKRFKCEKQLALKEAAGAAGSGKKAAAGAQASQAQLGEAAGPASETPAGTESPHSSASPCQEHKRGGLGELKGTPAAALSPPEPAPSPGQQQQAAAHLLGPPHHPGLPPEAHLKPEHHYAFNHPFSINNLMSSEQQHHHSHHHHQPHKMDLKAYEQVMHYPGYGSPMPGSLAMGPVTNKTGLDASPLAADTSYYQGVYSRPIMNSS
# Chain of CCAAT/enhancer-binding protein beta (Homo sapiens) (P17676 whole entry, looked up): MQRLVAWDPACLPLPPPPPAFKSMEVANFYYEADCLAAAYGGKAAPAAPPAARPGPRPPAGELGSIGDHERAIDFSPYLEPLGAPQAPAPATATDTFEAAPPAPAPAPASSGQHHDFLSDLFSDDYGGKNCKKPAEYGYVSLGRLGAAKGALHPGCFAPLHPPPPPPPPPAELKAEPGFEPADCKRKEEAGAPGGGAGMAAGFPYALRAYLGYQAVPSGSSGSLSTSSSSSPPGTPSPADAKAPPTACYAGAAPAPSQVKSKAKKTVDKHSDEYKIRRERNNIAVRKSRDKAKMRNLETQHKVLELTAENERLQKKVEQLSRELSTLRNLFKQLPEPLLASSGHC
# Chain of Aryl hydrocarbon receptor (Homo sapiens) (P35869 whole entry, looked up): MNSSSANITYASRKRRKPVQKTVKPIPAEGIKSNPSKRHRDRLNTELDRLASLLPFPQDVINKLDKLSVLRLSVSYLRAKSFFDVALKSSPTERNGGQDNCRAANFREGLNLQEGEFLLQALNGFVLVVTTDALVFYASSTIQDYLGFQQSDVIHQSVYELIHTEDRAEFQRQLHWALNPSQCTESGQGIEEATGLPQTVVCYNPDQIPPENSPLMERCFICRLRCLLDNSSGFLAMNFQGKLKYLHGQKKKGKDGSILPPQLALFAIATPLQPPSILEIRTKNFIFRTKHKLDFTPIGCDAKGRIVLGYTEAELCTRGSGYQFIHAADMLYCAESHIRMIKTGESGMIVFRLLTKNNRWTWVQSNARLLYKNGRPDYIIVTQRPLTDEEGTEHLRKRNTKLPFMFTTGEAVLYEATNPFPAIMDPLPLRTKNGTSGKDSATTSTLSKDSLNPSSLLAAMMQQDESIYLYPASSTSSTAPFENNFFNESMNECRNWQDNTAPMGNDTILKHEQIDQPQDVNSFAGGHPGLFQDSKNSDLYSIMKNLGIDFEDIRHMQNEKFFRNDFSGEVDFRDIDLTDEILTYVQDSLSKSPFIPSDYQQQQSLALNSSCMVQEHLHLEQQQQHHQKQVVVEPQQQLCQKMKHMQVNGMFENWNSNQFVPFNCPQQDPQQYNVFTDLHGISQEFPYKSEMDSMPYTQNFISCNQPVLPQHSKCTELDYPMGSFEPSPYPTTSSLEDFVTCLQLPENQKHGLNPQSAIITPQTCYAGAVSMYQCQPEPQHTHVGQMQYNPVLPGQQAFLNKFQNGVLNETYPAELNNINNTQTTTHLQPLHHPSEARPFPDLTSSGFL
# Chain of Transcription factor E2F1 (Homo sapiens) (Q01094 whole entry, looked up): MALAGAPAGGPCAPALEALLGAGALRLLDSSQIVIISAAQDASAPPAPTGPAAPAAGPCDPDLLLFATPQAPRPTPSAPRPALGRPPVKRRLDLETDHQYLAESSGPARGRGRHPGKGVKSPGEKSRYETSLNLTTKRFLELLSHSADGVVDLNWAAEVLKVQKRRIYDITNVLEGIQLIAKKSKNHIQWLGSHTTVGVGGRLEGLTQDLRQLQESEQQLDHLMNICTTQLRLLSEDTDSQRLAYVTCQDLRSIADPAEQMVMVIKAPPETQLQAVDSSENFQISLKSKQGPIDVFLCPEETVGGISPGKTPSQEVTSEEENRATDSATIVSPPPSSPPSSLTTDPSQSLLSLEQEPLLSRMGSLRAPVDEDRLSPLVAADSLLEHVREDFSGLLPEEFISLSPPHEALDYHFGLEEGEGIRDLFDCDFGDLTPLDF
# Chain of Retinoic acid receptor alpha (Homo sapiens) (P10276 whole entry, looked up): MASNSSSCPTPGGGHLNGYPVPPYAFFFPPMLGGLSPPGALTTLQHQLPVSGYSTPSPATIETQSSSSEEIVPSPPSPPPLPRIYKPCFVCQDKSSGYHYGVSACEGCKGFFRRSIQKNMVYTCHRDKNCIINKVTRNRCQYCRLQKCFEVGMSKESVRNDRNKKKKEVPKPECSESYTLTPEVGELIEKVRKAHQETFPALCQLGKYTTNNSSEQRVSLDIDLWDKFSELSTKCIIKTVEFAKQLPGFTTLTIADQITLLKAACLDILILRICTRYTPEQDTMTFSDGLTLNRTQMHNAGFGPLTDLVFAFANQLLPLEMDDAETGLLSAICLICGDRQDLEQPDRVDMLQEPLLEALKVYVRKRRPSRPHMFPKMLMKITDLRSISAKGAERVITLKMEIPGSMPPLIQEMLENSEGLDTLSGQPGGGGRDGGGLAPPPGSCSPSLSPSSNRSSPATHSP
smiles,measurement,setting,value
Cc1ccc(O)c(-n2nc3ccccc3n2)c1,outcome,[1],inactive
same,outcome,[2],inactive
same,outcome,[3],inactive
same,outcome,[4],inactive
same,outcome,[5],inactive
same,AC50,[6],7.41 µM (active)
same,outcome,[7],inactive
same,outcome,[8],inactive
same,outcome,[9],inactive
same,outcome,[10],inactive
same,outcome,[11],inactive
same,outcome,[12],inactive
same,outcome,[13],inactive
same,outcome,[14],inactive
same,AC50,[15],10.4 µM (active)
same,outcome,[16],inactive
same,outcome,[17],inactive
same,outcome,[18],inactive
same,outcome,[19],inactive
C=CCOC(=O)CC(C)C,outcome,[1],inactive
same,outcome,[2],inactive
same,outcome,[3],inactive
same,outcome,[4],inactive
same,outcome,[5],inactive
same,outcome,[7],inactive
same,outcome,[8],inactive
same,outcome,[9],inactive
same,outcome,[20],inactive
same,outcome,[10],inactive
same,outcome,[12],inactive
same,outcome,[13],inactive
same,outcome,[14],inactive
same,outcome,[15],inactive
same,outcome,[16],inactive
same,outcome,[17],inactive
same,outcome,[18],inactive
same,outcome,[19],inactive
CNS(=O)(=O)C(F)(F)C(F)(F)C(F)(F)C(F)(F)C(F)(F)C(F)(F)C(F)(F)C(F)(F)F,outcome,[1],inactive
same,outcome,[2],inactive
same,outcome,[3],inactive
same,outcome,[4],inactive
same,outcome,[6],inactive
same,AC50,[7],13.7 µM (active)
same,outcome,[8],inactive
same,outcome,[9],inactive
same,outcome,[20],inactive
same,outcome,[10],inactive
same,outcome,[11],inactive
same,outcome,[12],inactive
same,outcome,[13],inactive
same,outcome,[14],inactive
same,outcome,[15],inactive
same,outcome,[16],inactive
same,outcome,[18],inactive
same,outcome,[19],inactive
CSc1ccc(O)cc1C,outcome,[1],inactive
same,outcome,[2],inactive
same,outcome,[3],inactive
same,outcome,[4],inactive
same,outcome,[5],inactive
same,outcome,[6],inactive
same,outcome,[7],inactive
same,outcome,[8],inactive
same,outcome,[9],inactive
same,outcome,[10],inactive
same,outcome,[11],inactive
same,outcome,[12],inactive
same,outcome,[13],inactive
same,outcome,[14],inactive
same,AC50,[15],31.7 µM (active)
same,outcome,[16],inactive
same,outcome,[18],inactive
same,outcome,[19],inactive
NCC(F)(F)C(F)(F)C(F)(F)C(F)(F)C(F)(F)C(F)(F)C(F)(F)C(F)(F)F,outcome,[1],inactive
same,outcome,[2],inactive
same,outcome,[3],inactive
same,outcome,[4],inactive
same,outcome,[6],inactive
same,outcome,[7],inactive
same,outcome,[8],inactive
same,outcome,[9],inactive
same,outcome,[10],inactive
same,outcome,[11],inactive
same,outcome,[12],inactive
same,outcome,[13],inactive
same,outcome,[14],inactive
same,outcome,[15],inactive
same,outcome,[16],inactive
same,outcome,[18],inactive
same,outcome,[19],inactive
CCCCOC(=O)[C@H](C)O,outcome,[1],inactive
same,outcome,[2],inactive
same,outcome,[3],inactive
same,outcome,[4],inactive
same,outcome,[5],inactive
same,outcome,[7],inactive
same,outcome,[8],inactive
same,outcome,[9],inactive
same,outcome,[10],inactive
same,outcome,[12],inactive
same,outcome,[13],inactive
same,outcome,[14],inactive
same,outcome,[15],inactive
same,outcome,[16],inactive
same,outcome,[18],inactive
same,outcome,[19],inactive
COCCC(=O)OC,outcome,[1],inactive
same,outcome,[2],inactive
same,outcome,[3],inactive
same,outcome,[4],inactive
same,outcome,[5],inactive
same,outcome,[6],inactive
same,outcome,[7],inactive
same,outcome,[8],inactive
same,outcome,[9],inactive
same,outcome,[10],inactive
same,outcome,[11],inactive
same,outcome,[12],inactive
same,outcome,[13],inactive
same,outcome,[14],inactive
same,outcome,[15],inactive
same,outcome,[16],inactive
same,outcome,[18],inactive
same,outcome,[19],inactive
O=C(O)C(F)(F)C(F)(F)C(F)(F)C(=O)O,outcome,[1],inactive
same,outcome,[2],inactive
same,outcome,[3],inactive
same,outcome,[4],inactive
same,outcome,[6],inactive
same,outcome,[7],inactive
same,outcome,[8],inactive
same,outcome,[9],inactive
same,outcome,[10],inactive
same,outcome,[11],inactive
same,outcome,[12],inactive
same,outcome,[13],inactive
same,outcome,[14],inactive
same,outcome,[15],inactive
same,outcome,[16],inactive
same,outcome,[17],inactive
same,outcome,[18],inactive
same,outcome,[19],inactive
